# Only a selection was taken, and hits are over-represented in it overall.
# Cycloheximide cs: affects cycloheximide protein synthesis inhibition readout, counter-screen; cell reporter, cycloheximide protein synthesis inhibition counterscreen; max response, %; actives 12% (n = 300,000); in the data active = max response mostly above about 13%, no sharp cut-off; inactive = mostly below about 14%; also: read at 38.3 µM for the half of the compounds with a filed dose
# AmpC detergent: inhibitors of E. coli AmpC beta-lactamase with detergent | P00811 | AmpC hydrolysis of nitrocefin, absorbance 480 nm, 0.01% Triton | Potency, µM (top dose mostly 114 µM), usual class: inhibitors | actives 0.041% (n = 370,000) | AID 485294; also: nearly all actives have a fitted effect of over 25% in size
# Target sequence (P00811 whole entry, looked up): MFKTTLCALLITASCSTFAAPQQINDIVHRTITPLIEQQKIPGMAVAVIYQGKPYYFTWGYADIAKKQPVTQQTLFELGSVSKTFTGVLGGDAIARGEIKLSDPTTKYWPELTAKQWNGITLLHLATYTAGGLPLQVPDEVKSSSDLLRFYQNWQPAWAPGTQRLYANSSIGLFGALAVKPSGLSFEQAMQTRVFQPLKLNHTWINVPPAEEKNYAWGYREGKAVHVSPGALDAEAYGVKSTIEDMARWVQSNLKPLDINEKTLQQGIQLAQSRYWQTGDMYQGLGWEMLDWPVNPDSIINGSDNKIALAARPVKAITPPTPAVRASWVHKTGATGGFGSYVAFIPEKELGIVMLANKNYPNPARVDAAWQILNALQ
#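 AmpC (5.3 nM in the dispensed reagent) in 20 mM phosphate pH 7.0 with 0.01% (detergent screen) or 0.0001% Triton X-100 was preincubated with compounds for 15 min at room temperature. Nitrocefin was then added from an 800 uM solution, and hydrolysis was followed at 480 nm.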
# Shiga toxin inh: blocks Shiga toxin action in Vero cells | Vero cells, Shiga toxin protein synthesis inhibition reporter | inhibition, % at 38.7 µM | actives 9.2% (n = 290,000) | AID 2315; in the data active = inhibition mostly above about 28%, no sharp cut-off; inactive = mostly below about 43%
# AMA1 RON2 block: inhibitors of Plasmodium falciparum AMA1-RON2 interaction. AlphaScreen AMA1-biotinylated RON2 peptide binding. Potency, µM (top dose mostly 58.2 µM), usual class: inhibitors. actives 0.2% (n = 360,000). AID 720542; also: nearly all actives have a fitted effect of over 45% in size
#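 AMA1 (3D7) with his tag at 25 nM final met compounds first, then biotinylated RON2 peptide at 25 nM; detection used donor plus acceptor beads, 10 µg/mL apiece, read by AlphaScreen after 30 min at room temperature.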
# AmpC no deterg: inhibitors of E. coli AmpC beta-lactamase without detergent; Potency, µM (series often up to 57.1 µM), usual class: inhibitors; AID 485341; actives 0.52% (n = 330,000); AmpC nitrocefin hydrolysis, absorbance 480 nm, 0.0001% Triton; also: nearly all actives have a fitted effect of over 20% in size
#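 AmpC (5.3 nM in the dispensed reagent) in 20 mM phosphate pH 7.0 with 0.01% (detergent screen) or 0.0001% Triton X-100 was preincubated with compounds for 15 min at room temperature. Nitrocefin was then added from an 800 uM solution, and hydrolysis was followed at 480 nm.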
# SARS PLP yeast: blocks SARS-CoV papain-like protease in a yeast assay. S. cerevisiae expressing SARS-CoV PLpro, growth rescue. Potency, µM (top dose mostly 32.9 µM), most hits filed as activators. actives 0.19% (n = 330,000); calls by dose curve; also: nearly all actives have a fitted effect of over 55% in size
# A number is an active result; 0 = inactive; ? = inconclusive; - = no result given; [ ] = dose if it differs, or a comment. Unless noted, calls follow the shape of the dose curve; as a rule, active = well fitted curve in the direction sought with a large enough effect; inconclusive = small, poorly fitted or top-dose-only effect, or another doubt; inactive = no such curve, though single readings can be large; an effect the other way counts as inactive or inconclusive.
SMILES,Cycloheximide cs,AmpC detergent,Shiga toxin inh,AMA1 RON2 block,AmpC no deterg,SARS PLP yeast
CC(=O)Nc1ccc2nc(N)sc2c1,-,-,-,0,-,-
COc1ccc(N2CCN(C(=O)c3cccn4c(=O)c5ccc(Cl)cc5nc34)CC2)cc1,-,0,-,-,-,-
Oc1ccc(-c2csc(Nc3cccc4ccccc34)n2)cc1O,0,0,0,0,0,0
Cc1cc(SCC(N)=O)nc(SCC(=O)c2ccccc2)n1,0,0,0,0,0,0
Cc1ccsc1C(=O)N1CCCC(CO)(Cc2ccccc2)C1 (configuration not stated),21.6,0,0,0,0,0
C/C(=N\NC(=O)c1ccccc1NC(=O)c1ccc(Cl)cc1)c1ccncc1,0,0,0,0,0,0
O=C(O)C1CCCN(S(=O)(=O)c2ccc(F)cc2)C1 (configuration not stated),0,0,0,0,0,0
COc1cc(NC(=O)c2ccccc2F)c(OC)cc1NC(=O)CN1CCOCC1,0,0,0,0,0,0
COc1ccc(/C=C/c2c([N+](=O)[O-])c(=O)n(C)c(=O)n2C)c(OC)c1OC,0,0,0,0,0,0
S=C(NCCCN1CCOCC1)Nc1ccc(N2CCOCC2)cc1,0,0,0,0,0,0
CC(=O)c1c(C)[nH]c(C(=O)OCC(=O)Nc2ccc(C)cc2[N+](=O)[O-])c1C,0,?,0,0,0,0
CCc1ccc(NC(=O)CSC2=Nc3ccccc3C3=NC(CC(=O)NCc4cccs4)C(=O)N23)cc1 (configuration not stated),-,0,-,-,-,-
S=C(Nc1ccc2[nH]ccc2c1)NC1CCCCC1,37,0,65,0,0,0
S=C(Nc1cc(Cl)cc(Cl)c1)N1CCCC1,0,0,0,0,0,?
O=C(O)c1cc(N/N=C/C(Cl)=C/c2ccccc2)ccc1Cl,68,0,183,0,0,0
Cc1csc(NC(=O)CS(=O)(=O)c2ccccc2)n1,27.6,0,48.1,0,0,0
N/C(=N\OC(=O)Cc1ccc(Cl)cc1)c1ccccn1,19.9,0,0,0,0,0
COc1ccc(CCN2CC(C#N)=C3c4cc(OC)c(OC)cc4CCN3C2)cc1OC,0,0,0,0,0,0
CC(C)N(CCNC(=O)c1ccc(OCC2CCCO2)cc1)C(C)C (configuration not stated),0,0,0,0,0,0
Cc1ccc(C(=O)N2CCN(c3cc4c(cc3[N+](=O)[O-])n(C)c(=O)n4C)CC2)cc1,0,0,0,0,0,8.9µM
CC(C)(C)NC(=O)CN(C(=O)CCC(=O)Nc1nccs1)c1ccc2c(c1)OCCO2,0,0,0,0,0,0
Cc1ccc2c(Cn3ccnc3)cc(=O)oc2c1C,0,0,0,0,0,0
Cc1ccc(NC(=O)C2OCCc3ccccc32)cc1C (configuration not stated),37,0,100,0,0,0
O=C(Nc1ccc(CN2CCCCC2)cc1)c1cccc(Br)c1,21,0,42,0,0,0
CCc1nnc(NC(=O)c2ccc3c(=O)n4c(nc3c2)CCCCC4)s1,0,0,0,0,0,0
SMILES,Cycloheximide cs,AmpC detergent,Shiga toxin inh,AMA1 RON2 block,AmpC no deterg,SARS PLP yeast
Cc1ccccc1OCc1nc(-c2ccc(NC(=O)c3cccs3)cc2)no1,50,0,154,0,0,0
O=C(CC(c1ccco1)C1CCCCC1=O)c1ccco1 (configuration not stated),0,?,0,0,0,0
O=C(CSCc1ccccc1)N=Nc1c(O)[nH]c2ccccc12,27,?,0,0,0,0
CC(=O)c1cccc(NC(=O)c2cc3c(s2)-c2c(C)cccc2OC3)c1,-,0,-,-,-,-
COc1ccc(CC(=O)Nc2nc3c(s2)CCCC3)cc1,-,0,-,-,-,-
O=c1c(Cl)c(N2CCOCC2)cnn1-c1nc2ccccc2[nH]1,24,0,73,0,0,0
Cc1ccc2nc3c(cc(S(=O)(=O)c4ccccc4)c(=N)n3Cc3ccco3)c(=O)n2c1,32.9,0,38.8,0,0,0
COc1ccc(C(=O)Nc2ccc(/C(C)=N/NC(=O)c3ccccc3O)cc2)cc1OC,36.9,0,44.5,0,0,0
O=C(Nc1cccc(Cl)c1)c1ccc(Cn2cc(Cl)cn2)cc1,15,0,79,0,0,0
O=C(CNC(=O)c1cccc(OC(F)F)c1)OCC(=O)c1ccccc1,0,0,0,0,0,0
COc1cccc(NC(=O)c2ccc(OC(F)(F)F)cc2)c1,-,0,-,0,0,0
COc1ccc(-c2nnc(SCC(=O)c3cccs3)n2-c2ccc(Cl)cc2)cc1,40.0,?,74.7,0,0,0
COc1ccc(C(=O)CC(=O)C(=O)Nc2ccccc2Cl)cc1,0,0,0,0,0,0
CC1=NN(c2nc(-c3ccc(C)cc3)cs2)C(=O)C1N=Nc1cccc(C)c1 (configuration not stated),20,0,0,0,0,0
Cn1c(=O)c2c(nc(NC3CCCC3)n2C)n(C)c1=O,25,0,0,0,0,0
Cc1cccc(OCCn2nnc3ccccc32)c1C,42,0,-,0,0,0
CCOc1cc(/C=C/c2nc3ccccc3c(=O)[nH]2)ccc1O,45,0,50,0,0,0
CCCCNC(=O)COc1ccccc1[N+](=O)[O-],25,0,77,0,0,0
CC(=O)Nc1ccc(Nc2cc(C)nc3c(-c4ccc(Cl)cc4)cnn23)cc1,52.4,0,35.7,0,0,0
Cc1cc(C)c2cc(CN(CCO)C(=O)NC3CCCCC3)c(=O)[nH]c2c1,0,0,0,0,0,0
Cc1ccc(S(=O)(=O)N/N=C/c2ccccc2O)cc1,0,0,0,0,0,0
Cc1ccc(NC(=O)C(=O)NCc2ccc(/C=N/NC(=O)c3c(C)nc4ccccn34)o2)cc1,28,0,0,0,0,0
CCCS(=O)(=O)N1CCCC(C(=O)NCc2cccnc2)C1 (configuration not stated),0,?,0,0,0,0
Cc1c(C(=O)OCCOc2ccccc2)[nH]c2c1C(=O)CC(c1ccccc1)C2 (configuration not stated),-,0,-,-,-,-
Cc1ccnc(Nc2nc(-c3ccc(O)cc3O)cs2)c1,25,?,22,0,0,0
SMILES,Cycloheximide cs,AmpC detergent,Shiga toxin inh,AMA1 RON2 block,AmpC no deterg,SARS PLP yeast
NC(=O)C1CCCN(C(=O)c2ccc3nc(Cc4cccc(Cl)c4)oc3c2)C1 (configuration not stated),0,0,0,0,0,0
COc1cc(/C=N\NC(C)=O)ccc1OC/C=C/c1ccccc1,0,?,0,0,0,0
Clc1ccc2[nH]c3c(c2c1)CCc1cn[nH]c1-3,28.6,0,70.3,0,0,0
CC(=O)c1ccc(NC(=S)Nc2ccc(Br)c(Cl)c2)cc1,0,0,0,0,0,0
Cc1cc(=O)oc(C)c1C(=O)Nc1cccc2ccccc12,0,0,0,0,0,0
CSc1ccccc1NC(=O)CO/N=C(\C)c1cc2ccccc2o1,18.0,?,0,0,0,0
COc1cccc(C(=O)Nc2nnc(C3CCCO3)s2)c1 (configuration not stated),25,0,59,0,0,0
COc1cc(OC)c(NC(=O)n2ncc3cc(Cl)ccc32)cc1Cl,-,0,-,-,-,-
Cc1ccc(NC(=O)c2ccc(Cl)c(NC(=O)c3cccs3)c2)cc1,53,0,0,0,0,0
C=CCn1c(SCC(=O)Nc2cccc(OC)c2)nnc1-c1cccnc1,19,?,0,0,0,0

# Screening data from PubChem BioAssay.
